Data published in PubChem BioAssay AID588856 (National Center for Advancing Translational Sciences (NCATS), 2011).
Hit rate of the full screen: of about 410,000 compounds, about 3,100 (0.76%) were called active. The sample holds actives, similar compounds and a random draw of the others, so the mix is not that of the screen. Calls follow the shape of the dose curve; as a rule, active = well fitted cell-killing curve with a large enough effect; inactive = no such curve, though single readings can be large or run the other way.

assay: qHTS for Inhibitors of TGF-b: Cytotox Counterscreen; conditions: HepG2 CAGA-GFP viability, ATP luminescence, 18 h; series mostly up to 46.1 µM; activity change, negative = cytotoxicity: at the top concentration
Excerpt: TGF-b is a main component in the TGF-b signaling pathway which plays diverse roles in cellular and development pathways. TGF-b is mediated by transcription factors called "Smads". Although the Smad-dependent pathway is the primary canonical TGF-b signaling mode, TGF-b1 can also activate alternative signaling pathways, including those involving MAPK (ERK, JNK and p38). This interaction may mediate or enhance Smad-dependent responses, or can exert Smad-independent effects. The complexity of this signaling cascade allows the TGF-b superfamily to perform unique, overlapping or redundant functions. We believe that targeting the TGF-beta pathway at the Smad-transcription factor level may eliminate the consequences of disrupting the entire pathway and offer specificity without affecting other signaling pathways. Smad3 is the primary transducer of TGF-b's signals and Smad3 regulates many functions attributed to TGF-b signaling. We hypothesize that Smad3 inhibitors will selectively eliminate Smad3-specific TGF-beta signals without undesired off-target effects. We aim to identify Smad3-small molecule antagonists using a quantitative high throughput screening (qHTS) approach.
A high-throughput assay was developed to screen the NIH Molecular Libraries Small Molecule Repository (MLSMR). This is a cell based assay, where TGF-b is tagged with GFP. This is a counterscreen that evaluates the cytotoxicity of the compounds that were screened in the primary cell-based screen (AID 588855).
MH087449NIH Chemical Genomics Center [NCGC]
NIH Molecular Libraries Probe Centers Network [MLPCN]
Assay Submitter (PI): Sushil Rane, National Institute of […]
Suspensions of trypsinized HEPG2 CAGA-GFP cells were dispensed into white, tissue culture-treated, solid 1536-well plates at 5uL/well (1000 cells/well final concentration) in DMEM medium supplemented with 1% FBS. Plates were incubated at 37 degrees C for 2 hours, after which 23 nL of compounds or DMSO were delivered to each well using a pin tool. One uL of recombinant TGF-beta in DMEM (1% FBS) was then dispensed (500 pg/mL final concentration), and plates were incubated at 37 degrees C for 18 hours. Two uL of CellTiter Glo (Promega), a luminescence-based viability reagent, was dispensed, followed by a 10 minute room temperature incubation. The plates were then measured on a PerkinElmer ViewLux plate reader for luminescence (clear filter) using a 5 second exposure. The %Activity was determined from the corrected luminescence values. Wells containing media only (no cells) were used to normalize %Activity of identified toxic compounds; media-only wells corresponded to 100%Activity (complete cell-killing), while DMSO-dosed cell controls were used to normalize 0%Activity (no toxicity).
Concentration-response curves were fitted to the signals arising from the resulting luminescence. The concentration-effect curves were then classified based on curve quality (r2), response magnitude and degree of measured activity, and compounds were subsequently categorized based on their curve class.
Potency is read from the fitted curve at half-maximal effect.

| Structure (SMILES) | activity change, negative = cytotoxicity | Potency |
| --- | --- | --- |
| CC(C)COC(=O)n1c(=O)oc2ccc(S(=O)(=O)N3CCCCC3)cc21 | -9.49% (inactive) |  |
| N#Cc1c(Cl)c(Cl)c(Cl)c(C#N)c1Cl |  | 0.316 µM (active) |
| COc1ccc(CCNC(=O)CCn2c(=O)oc3ccccc32)cc1OC | -40.3% (inactive) |  |
| COc1ccccc1CNC(=O)Cn1c(=O)oc2cc(Cl)ccc21 | -34.9% (inactive) |  |
| COc1c(O)ccc2c1-c1c3c(cc4c1C(C2)N(C)CC4)OCO3 (centres undefined) | 4.22% (inactive) |  |
| CCOC(=O)C(NS(=O)(=O)c1ccc(C)cc1)(C(F)(F)F)P(=O)(OCC(C)C)OCC(C)C (centres undefined) | -41.8% (inactive) |  |
| O=c1[nH]c(=S)[nH]c(O)c1/C=C1\C=Nc2ccccc21 | -43.9% (inactive) |  |
| COC(=O)C1=C(c2ccccc2)C[C@@H]2CC[C@H]1N2C(=O)NCc1ccco1 | -1.14% (inactive) |  |
| CC(C)(C)c1ccc(CN2C(=O)CN=C(c3ccccc3)c3ccccc32)cc1 |  | 12.6 µM (active) |
| CCCCOP(=O)(c1ccc(N(C)C)cc1)C(O)c1cc(OC)ccc1OC (centres undefined) | -35.4% (inactive) |  |
| CCOC(=O)c1ccc(NC(=O)CCn2c(=O)oc3ccccc32)cc1 | -44.4% (inactive) |  |
| COc1cc([C@@H]2c3cc4c(cc3[C@H](OC(C)=O)[C@H]3COC(=O)[C@H]23)OCO4)cc(OC)c1OC | -43.8% (inactive) |  |
| Cc1ncoc1C(=O)NCC1=C(c2cccc3ccccc23)C[C@@H]2CC[C@H]1N2Cc1ccco1 | -59.5% (inactive) |  |
| Brc1cc(Br)c(Oc2cc(Br)c(Br)cc2Br)cc1Br | -32.1% (inactive) |  |
| O=C1CC(=O)N(Cc2ccccc2)C(=O)N1CCCCCCN1C(=O)CC(=O)N(Cc2ccccc2)C1=O | 17.5% (inactive) |  |
| CCN(CC)C(=O)Oc1ccc(OC(=O)N(CC)CC)cc1 | 33.9% (inactive) |  |
| Cc1ccc(C(O)P(=O)(OC(C)C)c2ccc(N(C)C)cc2)cc1 (centres undefined) | -52.3% (inactive) |  |
| COc1ccccc1CNC(=O)C(Cc1ccccc1)NS(=O)(=O)c1ccc2c(c1)oc(=O)n2C (centres undefined) | -43% (inactive) |  |
| CO[C@H]1[C@@H](O)[C@@H](C)O[C@H](O[C@H]2[C@H](Oc3cccc4c(O)c5c(=O)oc6ccc(C)c7c(=O)oc(c34)c5c67)O[C@H](C)[C@H](O)[C@@H]2O)[C@@H]1O | 8.18% (inactive) |  |
| Cn1c(=O)oc2cc(S(=O)(=O)N3CCC(C(=O)Nc4ccc(OC(F)(F)F)cc4)CC3)ccc21 | -44.1% (inactive) |  |
| O=C1NC(=O)N(Cc2ccco2)C(=O)/C1=C\c1ccc(-c2ccc(F)cc2)o1 |  | 12.6 µM (active) |
| Cc1ccc2c(c1)C1C[N+](C)(CC(=O)c3ccccc3)CCC1N2C(=O)c1ccccc1Cl (centres undefined) | 4.92% (inactive) |  |
| COc1ccc2c(c1O)-c1cccc3c1[C@@H](C2)N(C)CC3 | -17.1% (inactive) |  |
| CCOP(=O)(OCC)C(Cc1ccccc1)N=C(c1ccccc1)c1ccccc1 (centres undefined) | -105% (inactive) |  |
| ClCCN(CCCl)c1ccc(C=Nc2ccc(/C=C/c3ccnc4ccccc34)cc2)cc1 | -18.2% (inactive) |  |
| CC(C)OP(=O)(OC(C)C)C(Nc1ccccc1)c1cccc([N+](=O)[O-])c1 (centres undefined) | -16.4% (inactive) |  |
| COc1cc(Cn2c(N)c(C(=O)NCc3ccco3)c3nc4ccccc4nc32)cc(OC)c1OC |  | 17.8 µM (active) |
| COc1ccc2cc1Oc1ccc(cc1)C[C@H]1c3cc(c(OC)cc3CCN1C)Oc1c(O)c(OC)cc3c1[C@H](C2)N(C)CC3 |  | 7.94 µM (active) |
| CN(C)CC1Oc2ccccc2OC1(O)c1ccccc1 (centres undefined) |  | 3.98 µM (active) |
